The text below walks through data of PubChem BioAssay (NCATS).

Values joined by “and” are separate entries in the source; they are usually repeats but may differ in a detail not shown here. Identical values can stand only once. Results filed as inconclusive are left out. Active and inactive are the calls of the source. Calls come from the whole dose curve.

Bile acid receptor (Homo sapiens), sequence (Q96RI1 whole entry, looked up): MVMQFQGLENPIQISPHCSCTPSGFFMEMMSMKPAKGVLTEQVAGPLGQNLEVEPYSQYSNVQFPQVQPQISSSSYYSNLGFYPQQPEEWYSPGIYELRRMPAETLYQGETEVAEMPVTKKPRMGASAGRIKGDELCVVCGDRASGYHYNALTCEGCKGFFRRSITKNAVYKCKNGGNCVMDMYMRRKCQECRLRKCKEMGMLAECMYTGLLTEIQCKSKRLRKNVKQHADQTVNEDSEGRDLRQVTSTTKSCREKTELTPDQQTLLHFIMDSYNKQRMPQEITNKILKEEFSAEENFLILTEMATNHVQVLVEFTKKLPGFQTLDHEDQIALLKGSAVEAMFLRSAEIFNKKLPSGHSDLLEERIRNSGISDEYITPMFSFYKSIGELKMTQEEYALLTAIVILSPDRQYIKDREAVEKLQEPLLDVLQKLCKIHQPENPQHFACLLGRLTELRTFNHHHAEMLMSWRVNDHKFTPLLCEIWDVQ

The target of the assay is Bile acid receptor (Homo sapiens) (UniProt Q96RI1). The assay can be described thus: qHTS assay for small molecule agonists of farnesoid X receptor signaling (AID 588527).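 Note: series mostly up to about 77 µM; 0% = vehicle basal and 100% = reference agonist.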 The settings on record: HEK293T FXR-UAS-bla, beta-lactamase ratio, 16 h; stronger effect = higher value. Summed up:
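FXR-UAS-bla HEK293T cells (10% dialyzed FBS) preincubated 5-7 h at 37 C, then compounds at up to 92 uM for 16 h at 37 C. CCF4 beta-lactamase read-out after 2 h RT. Normalized to chenodeoxycholic acid (100 uM) and DMSO; Hill fit gave EC50 and efficacy.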
For `CC(=O)c1ccc(S(=O)(=O)NC(=O)NC2CCCCC2)cc1`, the activation is -2.29% (inactive) and -1.81% (inactive). The figure for `COc1c2occc2cc2ccc(=O)oc12` is 0.341% (inactive) and 4.08% (inactive); for `CN=C(NC#N)NCCSCc1nc[nH]c1C` it is 1.62% (inactive); for `Cc1noc(NS(=O)(=O)c2ccc(N)cc2)c1C` it is 1.48% (inactive).

Consider `NCCNCCNCCN`, for which the activation is -3.81% (inactive). On to `NC(=O)c1ccccc1O`, for which the activation is -3.79% (inactive). On to `Nc1ccc(C(=O)O)cc1`, for which the activation is 2.28% (inactive). The figure for `C[C@]1(O)CC[C@H]2[C@@H]3CCC4=CC(=O)CC[C@]4(C)[C@@]3(F)[C@@H](O)C[C@@]21C` is -0.176% (inactive); for `Clc1ccc(C(c2ccc(Cl)cc2)C(Cl)(Cl)Cl)cc1` it is 4.82% (inactive). With `Cc1cc(=O)[nH]c(=S)[nH]1`, the activation was 0.173% (inactive).
